Test results published in PubChem BioAssay (Tox21).
“And” between values parts separate entries of the source, which are not always exact repeats. Equal entries are not always repeated. Inconclusive results are not listed. A structure can be active in one record and inactive in another. The source made the active and inactive calls. Unless noted, the call rests on the fitted dose curve; in most records, active means well fitted curve in the direction sought with a large enough effect in the repeat runs; inconclusive means weak or mixed curves; inactive means no such curve, though single readings can be large; an effect the other way counts as inactive or inconclusive.

Key:
[1] = biological target: Estrogen receptor beta (Homo sapiens) (UniProt Q92731); experiment: qHTS assay to identify small molecule agonists of the estrogen receptor beta (ER-beta) signaling pathway (AID 1259377; active means well fitted activation curve with a large enough effect in the signal ratio in the repeat runs, not every such curve was filed as active; the % refers to the signal ratio)
Chain of Estrogen receptor beta (Homo sapiens) (Q92731 whole entry, looked up): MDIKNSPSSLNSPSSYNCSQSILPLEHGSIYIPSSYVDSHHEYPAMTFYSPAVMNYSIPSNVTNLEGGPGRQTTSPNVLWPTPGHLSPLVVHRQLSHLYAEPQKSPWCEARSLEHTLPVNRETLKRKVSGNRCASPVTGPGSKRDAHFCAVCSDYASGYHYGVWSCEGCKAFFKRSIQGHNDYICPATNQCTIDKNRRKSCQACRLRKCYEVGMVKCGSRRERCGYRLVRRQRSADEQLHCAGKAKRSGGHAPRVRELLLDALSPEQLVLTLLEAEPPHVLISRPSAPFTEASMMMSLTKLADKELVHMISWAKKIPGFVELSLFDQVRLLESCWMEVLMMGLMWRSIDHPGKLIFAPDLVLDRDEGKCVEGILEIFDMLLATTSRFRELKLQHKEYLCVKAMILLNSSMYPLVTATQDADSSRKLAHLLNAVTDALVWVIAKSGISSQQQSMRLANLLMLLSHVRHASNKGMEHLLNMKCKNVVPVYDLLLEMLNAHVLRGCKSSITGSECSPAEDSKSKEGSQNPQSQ
In short: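 Reporter cells (HEK293T, ER-beta-UAS-bla) receive compounds or DMSO after a 6 hr pre-incubation. They then incubate 16 hr at 37C/5% CO2, and fluorescence from LiveBLAzer B/G substrate is measured after 2 hours at room temperature.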

[2] = biological target: Estrogen receptor beta (Homo sapiens) (UniProt Q92731); experiment: qHTS assay to identify small molecule antagonists of the estrogen receptor beta (ER-beta) signaling pathway (AID 1259378; active means well fitted inhibition curve with a large enough effect in the signal ratio in the repeat runs, not every such curve was filed as active; the % refers to the signal ratio)
In short: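 ER-beta-UAS-bla HEK293T (GripTite) cells in 2% charcoal-stripped FBS medium were preincubated 6 hr at 37C, dosed with compound, then stimulated with 1 nM E2 (final) for 16 hr; beta-lactamase reporter read by B/G FRET fluorescence after 2 hr substrate loading.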

[3] = qHTS assay to identify small molecule agonists of the androgen receptor (AR) signaling pathway in the presence of an antagonist - cell viability counter screen (AID 1259379); further: nearly all actives have a fitted effect of over 25% in size; further: potency means the concentration at half of the fitted maximal effect
In short: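 A CellTiter-Fluor read-out measured viability of MDA-kb2 reporter cells (MMTV promoter with AR and GR response elements). Treatment: nilutamide 3.0uM final with compounds at 15 concentrations, 16 hr, 37C, 0% CO2.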

[4] = qHTS assay to identify small molecule agonists of the estrogen receptor beta (ER-beta) signaling pathway - cell viability counter screen (AID 1259380); further: nearly all actives have a fitted effect of over 30% in size; further: potency means the concentration at half of the fitted maximal effect
In short: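 Cells used were ER-beta-UAS-bla HEK293T in medium with 2% charcoal-stripped FBS. They were treated for 16 hr at 37C. Viability came from CellTiter-Glo luminescence.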

[5] = qHTS assay to identify small molecule antagonists of the estrogen receptor beta (ER-beta) signaling pathway - cell viability counter screen (AID 1259382); further: nearly all actives have a fitted effect of over 55% in size; further: potency means the concentration at half of the fitted maximal effect
In short: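 Agonist-stimulated (1nM E2) ER-beta-UAS-bla HEK293T cells are incubated with library compounds for 16 hr at 37C. Cell viability is then assessed in the reporter-assay wells by adding CellTiter-Glo and reading luminescence after 30 min.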

[6] = biological target: Estrogen receptor (Homo sapiens) (UniProt P03372); experiment: qHTS assay to identify small molecule agonists of the estrogen receptor alpha (ER-alpha) signaling pathway in the presence of an antagonist (AID 1259383; calls by dose curve; further: top concentration of the series differs between compounds; nearly all actives have a fitted effect of over 15% in size)
Chain of Estrogen receptor (Homo sapiens) (P03372 whole entry, looked up): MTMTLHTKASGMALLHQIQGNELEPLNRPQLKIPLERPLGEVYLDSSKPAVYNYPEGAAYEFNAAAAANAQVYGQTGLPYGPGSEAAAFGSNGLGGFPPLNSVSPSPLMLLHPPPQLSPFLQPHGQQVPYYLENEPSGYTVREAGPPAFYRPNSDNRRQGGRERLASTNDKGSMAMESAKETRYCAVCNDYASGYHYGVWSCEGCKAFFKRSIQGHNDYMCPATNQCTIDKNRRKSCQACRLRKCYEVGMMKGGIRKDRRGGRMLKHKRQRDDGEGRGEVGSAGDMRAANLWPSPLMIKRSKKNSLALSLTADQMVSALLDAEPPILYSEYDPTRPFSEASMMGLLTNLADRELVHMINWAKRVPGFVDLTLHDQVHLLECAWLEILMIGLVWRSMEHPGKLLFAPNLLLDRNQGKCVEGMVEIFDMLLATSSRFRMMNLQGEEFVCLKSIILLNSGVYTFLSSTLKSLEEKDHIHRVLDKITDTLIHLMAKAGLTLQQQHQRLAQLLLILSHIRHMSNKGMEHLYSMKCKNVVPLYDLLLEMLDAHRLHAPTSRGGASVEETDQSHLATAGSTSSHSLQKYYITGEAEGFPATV
In short: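 Using VM7Luc4E2 cells seeded 24hr before treatment, antagonist ICI-182,780 (10.0nM final) was added, followed by compounds at 15 concentrations. Plates incubated 22hr; ONE-Glo luminescence quantified reporter activity.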

[7] = qHTS assay to identify small molecule agonists or antagonists of the thyroid stimulating hormone receptor (TSHR) signaling pathway - wild type cell line counter screen (AID 1259384; calls by dose curve)
In short: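 Wild-type HEK293 cells were plated 18 h at 37 C/5% CO2, pin-dosed with compound plus Ro20-1724 medium, held 30 min at room temperature, then given cAMP-d2 and anti-cAMP-cryptate; fluorescence was read after 1 h. Fifteen concentrations, triplicate.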

[8] = biological target: Thyrotropin receptor (Homo sapiens) (UniProt P16473); experiment: qHTS assay to identify small molecule antagonists of the thyroid stimulating hormone receptor (TSHR) signaling pathway (AID 1259385; calls by dose curve; further: nearly all actives have a fitted effect of over 20% in size)
Chain of Thyrotropin receptor (Homo sapiens) (P16473 whole entry, looked up): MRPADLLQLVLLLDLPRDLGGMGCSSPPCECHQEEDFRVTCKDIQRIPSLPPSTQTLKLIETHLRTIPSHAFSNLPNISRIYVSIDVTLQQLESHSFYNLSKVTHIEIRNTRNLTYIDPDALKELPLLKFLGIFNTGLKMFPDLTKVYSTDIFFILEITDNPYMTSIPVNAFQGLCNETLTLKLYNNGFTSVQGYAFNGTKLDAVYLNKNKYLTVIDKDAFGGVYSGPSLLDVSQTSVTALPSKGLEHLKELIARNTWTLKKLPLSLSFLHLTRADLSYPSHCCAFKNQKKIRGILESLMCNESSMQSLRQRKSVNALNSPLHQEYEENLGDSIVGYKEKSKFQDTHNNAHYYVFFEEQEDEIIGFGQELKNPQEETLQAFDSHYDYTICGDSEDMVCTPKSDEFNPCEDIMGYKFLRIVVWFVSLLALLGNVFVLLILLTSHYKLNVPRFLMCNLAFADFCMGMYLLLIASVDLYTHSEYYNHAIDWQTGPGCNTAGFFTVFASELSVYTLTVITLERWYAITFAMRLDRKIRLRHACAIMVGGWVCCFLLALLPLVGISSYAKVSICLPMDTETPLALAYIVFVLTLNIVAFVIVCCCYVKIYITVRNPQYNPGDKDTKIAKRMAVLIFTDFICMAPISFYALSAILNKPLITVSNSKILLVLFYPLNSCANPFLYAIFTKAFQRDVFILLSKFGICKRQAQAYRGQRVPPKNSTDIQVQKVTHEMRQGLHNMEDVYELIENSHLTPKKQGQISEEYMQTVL
In short: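 TSHR-HEK293 cells were plated and held 18 h at 37C/5% CO2, then given compound plus Ro20-1724 and stimulated with TSH at 1.5 ng/mL final. After 30 min at room temperature, cAMP was detected with cAMP-d2/anti-cAMP-cryptate (1 h) by fluorescence.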

[9] = qHTS assay to identify small molecule agonists of the estrogen receptor alpha (ER-alpha) signaling pathway in the presence of an antagonist - cell viability counter screen (AID 1259386);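 further: cells exposed to compounds for 22 h at 37 °C before the viability read; nearly all actives have a fitted effect of over 30% in size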; further: potency means the concentration at half of the fitted maximal effect
In short: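 ICI-182,780 at 10.0nM final accompanies the compound titration (15 concentrations, 22hr, 37C) on VM7Luc4E2 cells. The CellTiter-Fluor fluorescence readout runs in the same wells as the luciferase assay.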

[10] = biological target: Progesterone receptor (Homo sapiens) (UniProt P06401); experiment: qHTS assay to identify small molecule agonists of the progesterone receptor (PR) signaling pathway (AID 1346784; calls by dose curve; further: nearly all actives have a fitted effect of over 30% in size)
Chain of Progesterone receptor (Homo sapiens) (P06401 whole entry, looked up): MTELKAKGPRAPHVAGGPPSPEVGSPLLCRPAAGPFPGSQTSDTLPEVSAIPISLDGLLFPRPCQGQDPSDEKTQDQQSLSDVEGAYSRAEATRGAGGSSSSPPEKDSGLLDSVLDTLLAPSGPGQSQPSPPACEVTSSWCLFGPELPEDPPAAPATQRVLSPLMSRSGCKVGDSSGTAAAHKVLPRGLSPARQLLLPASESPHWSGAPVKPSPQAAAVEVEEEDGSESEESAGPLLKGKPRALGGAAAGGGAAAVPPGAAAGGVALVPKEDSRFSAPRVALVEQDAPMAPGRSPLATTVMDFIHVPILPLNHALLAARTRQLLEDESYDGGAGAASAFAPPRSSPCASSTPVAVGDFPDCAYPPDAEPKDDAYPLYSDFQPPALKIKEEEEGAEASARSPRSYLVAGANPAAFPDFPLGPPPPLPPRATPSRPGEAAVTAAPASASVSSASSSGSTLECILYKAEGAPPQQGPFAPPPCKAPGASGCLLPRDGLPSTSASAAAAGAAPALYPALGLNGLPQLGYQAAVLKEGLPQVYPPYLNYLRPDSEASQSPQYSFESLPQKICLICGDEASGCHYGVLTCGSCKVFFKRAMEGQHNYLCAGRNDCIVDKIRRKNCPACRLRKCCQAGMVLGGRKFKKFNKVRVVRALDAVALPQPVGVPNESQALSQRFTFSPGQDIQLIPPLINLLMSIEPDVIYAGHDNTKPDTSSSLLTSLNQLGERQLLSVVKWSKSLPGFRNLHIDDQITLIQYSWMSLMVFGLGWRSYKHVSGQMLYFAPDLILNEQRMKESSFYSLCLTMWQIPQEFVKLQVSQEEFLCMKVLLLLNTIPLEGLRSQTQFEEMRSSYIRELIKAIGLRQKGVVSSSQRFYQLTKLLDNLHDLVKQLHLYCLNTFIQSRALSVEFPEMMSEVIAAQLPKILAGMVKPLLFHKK
In short: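 Reporter assay, GripTite PR-UAS-bla HEK 293T cells: 16 hr exposure to DMSO-dissolved compounds at 37C, 5% CO2, in steroid-depleted (2% charcoal-stripped FBS) medium; beta-lactamase measured by FRET fluorescence.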

[11] = biological target: Progesterone receptor (Homo sapiens) (UniProt P06401); experiment: qHTS assay to identify small molecule antagonists of the progesterone receptor (PR) signaling pathway (AID 1346795; active means well fitted inhibition curve with a large enough effect in the signal ratio in the repeat runs, not every such curve was filed as active; the % refers to the signal ratio; further: potency means the concentration at half of the fitted maximal effect)
In short: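 Stimulus R5020 at 1 nM final; cells HEK293T PR-UAS-bla; medium with 2% charcoal-stripped FBS; compound exposure 16 hr at 37C, 5% CO2; detection by FRET beta-lactamase substrate, 2 hr, room temperature.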

[12] = qHTS assay to identify small molecule agonists of the progesterone receptor (PR) signaling pathway - cell viability counter screen (AID 1346799; calls by dose curve; further: nearly all actives have a fitted effect of over 45% in size; further: potency means the concentration at half of the fitted maximal effect)
In short: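 Multiplexed viability read: CellTiter-Glo luminescence, 30 min RT, following LiveBLAzer FRET measurement on PR-UAS-bla HEK293T cells exposed to compounds 16 hr.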

[13] = qHTS assay to identify small molecule antagonists of the TGF-beta/Smad signaling pathway - cell viability counter screen (AID 1346824); further: nearly all actives have a fitted effect of over 50% in size
In short: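 SBE-bla HEK 293T cells were plated overnight at 37 C, then given compounds in DMSO plus TGF-beta1 (added as 0.25 ng/mL solution) for 5 hr. After the bla read, CellTiter-Glo was added to the same wells and luminescence read after 30 min at room temperature.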

[14] = qHTS assay to identify small molecule agonists of the TGF-beta/Smad signaling pathway - cell viability counter screen (AID 1346829); further: top concentration of the series differs between compounds; nearly all actives have a fitted effect of over 45% in size
In short: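 Compound-treated SBE-bla HEK 293T cells (5 hr, 37 C) were assessed for viability with CellTiter-Glo in parallel with the reporter read.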

[15] = qHTS assay to identify small molecule agonists of the TGF-beta/Smad signaling pathway (AID 1346859; active means well fitted activation curve with a large enough effect in the signal ratio in the repeat runs, not every such curve was filed as active; the % refers to the signal ratio; further: series mostly up to about 77 µM)
In short: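 Screening used HEK 293T SBE-bla cells at 4,000/well. Test agents: 5 hr, 37 C. Detection: FRET substrate, 2 hr RT, then excitation 405 nm with emissions at 460 and 530 nm.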

[16] = biological target: Thyrotropin-releasing hormone receptor (Homo sapiens) (UniProt P34981); experiment: qHTS assay to identify small molecule antagonists of the thyrotropin-releasing hormone receptor (TRHR) signaling pathway (AID 1346877; active means well fitted inhibition curve with a large enough effect in the repeat runs, not every such curve was filed as active; further: potency means the concentration at half of the fitted maximal effect)
Chain of Thyrotropin-releasing hormone receptor (Homo sapiens) (P34981 whole entry, looked up): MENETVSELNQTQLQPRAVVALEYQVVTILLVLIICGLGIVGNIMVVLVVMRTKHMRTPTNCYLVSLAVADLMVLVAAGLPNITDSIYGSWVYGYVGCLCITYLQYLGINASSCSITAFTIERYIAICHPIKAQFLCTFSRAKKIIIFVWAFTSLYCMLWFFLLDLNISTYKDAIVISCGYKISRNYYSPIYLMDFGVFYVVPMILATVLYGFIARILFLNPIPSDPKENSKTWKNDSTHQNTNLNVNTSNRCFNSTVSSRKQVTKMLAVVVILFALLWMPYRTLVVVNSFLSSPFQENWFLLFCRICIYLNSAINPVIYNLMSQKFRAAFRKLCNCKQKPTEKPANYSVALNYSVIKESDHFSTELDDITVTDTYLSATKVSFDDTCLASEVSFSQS
In short: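 Screening used HEK293 cells engineered with TRHR, with a brief 5 min room-temperature compound exposure preceding addition of TRH to 1 nM. The read-out was kinetic calcium-dye fluorescence, concentration-response from 15 doses in triplicate.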

[17] = biological target: Thyrotropin-releasing hormone receptor (Homo sapiens) (UniProt P34981); experiment: qHTS assay to identify small molecule agonists of the thyrotropin-releasing hormone receptor (TRHR) signaling pathway (AID 1346891; calls by dose curve; further: potency means the concentration at half of the fitted maximal effect; on activation: series mostly up to about 58 µM)
In short: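 Readout was intracellular calcium fluorescence in TRHR-Hek293 cells. Cells were incubated 18 h, dye-loaded 2 h at 37 °C, and treated with compound in agonist mode.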

[18] = Human pregnane X receptor (PXR) small molecule agonists, qHTS cell viability counter screen (AID 1346977); further: nearly all actives have a fitted effect of over 50% in size; further: potency means the concentration at half of the fitted maximal effect
In short: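 In each well, the PXR reporter HepG2 line was checked for viability: CellTiter-Fluor reagent added 23hr post-dosing, fluorescence read after 1hr incubation at 37C.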

[19] = biological target: Androgen receptor (Homo sapiens) (UniProt P10275); experiment: qHTS assay to identify small molecule agonists of the androgen receptor (AR) signaling pathway in the presence of an antagonist (AID 1259381; calls by dose curve; further: nearly all actives have a fitted effect of over 15% in size; further: potency means the concentration at half of the fitted maximal effect)
Chain of Androgen receptor (Homo sapiens) (P10275 whole entry, looked up): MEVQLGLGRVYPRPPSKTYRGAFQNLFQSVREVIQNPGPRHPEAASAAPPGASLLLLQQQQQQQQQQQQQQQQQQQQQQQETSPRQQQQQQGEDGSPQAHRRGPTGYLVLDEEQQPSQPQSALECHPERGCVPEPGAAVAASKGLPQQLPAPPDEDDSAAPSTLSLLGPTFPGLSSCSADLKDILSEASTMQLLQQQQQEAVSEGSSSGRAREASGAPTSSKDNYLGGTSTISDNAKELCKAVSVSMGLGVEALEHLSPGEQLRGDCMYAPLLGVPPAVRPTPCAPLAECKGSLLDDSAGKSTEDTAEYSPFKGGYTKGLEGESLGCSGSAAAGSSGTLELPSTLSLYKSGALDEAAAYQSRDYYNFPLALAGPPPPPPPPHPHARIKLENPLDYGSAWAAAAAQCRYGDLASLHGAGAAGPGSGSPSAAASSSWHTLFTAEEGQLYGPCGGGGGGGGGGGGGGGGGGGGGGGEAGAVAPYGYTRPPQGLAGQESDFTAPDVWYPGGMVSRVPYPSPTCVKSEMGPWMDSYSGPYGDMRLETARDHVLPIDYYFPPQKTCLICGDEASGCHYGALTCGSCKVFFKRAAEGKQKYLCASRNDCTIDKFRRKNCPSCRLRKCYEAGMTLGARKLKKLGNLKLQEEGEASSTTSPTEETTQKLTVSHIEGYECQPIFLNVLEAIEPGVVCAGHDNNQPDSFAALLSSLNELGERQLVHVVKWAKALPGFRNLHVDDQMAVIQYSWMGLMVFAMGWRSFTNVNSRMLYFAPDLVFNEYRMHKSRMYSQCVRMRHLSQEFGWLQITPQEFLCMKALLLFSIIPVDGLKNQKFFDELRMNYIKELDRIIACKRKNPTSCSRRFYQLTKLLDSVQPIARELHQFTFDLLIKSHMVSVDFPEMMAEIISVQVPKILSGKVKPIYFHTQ
In short: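 Using human MDA-kb2 cells with an MMTV promoter–luciferase construct (AR and GR response elements), agonist activity is scored under 3.0uM nilutamide (final) co-treatment; 16hr incubation, 37C, luminescence readout via ONE-Glo.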

[20] = qHTS assay to identify small molecule antagonists of the progesterone receptor (PR) signaling pathway - cell viability counter screen (AID 1346798); further: series mostly up to about 92 µM; nearly all actives have a fitted effect of over 50% in size
In short: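 In the same plates used for the beta-lactamase readout, cell viability of compound- and R5020-treated PR-UAS-bla HEK293T cells (16 hr, 37C) was assessed by CellTiter-Glo luminescence.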

Measured: Potency

C=CS(=O)(=O)O
not listed: [19] | [20]
inactive: all other assays above

Nc1ccc(O)cc1
31.8 µM (active) and inactive: [9]
5.04 µM (active) and inactive: [19]
56.6 µM (active) and inactive: [3] | [18]
63.5 µM (active) and inactive: [5]
inactive: all other assays above

COc1ccc(Cc2cnc(N)nc2N)cc1OC
not listed: [14]
inactive: all other assays above

CC(=O)C1=C(C)[C@@H]2C[C@@]3(C1)[C@H](C)CC[C@H]3C2(C)C
not listed: [8] | [19] | [20]
inactive: all other assays above

COC(=O)c1cccc(C(=O)OC)c1
not listed: [7] | [8]
inactive: all other assays above

NC(=Nc1ccccc1)Nc1ccccc1
10.1 µM (active) and inactive: [16]
active: [17] 7.76 µM and 15.1 µM | [18] 4.86 µM
not listed: [14] | [19] | [20]
inactive: all other assays above

Clc1ccc2c(c1)C(N1CCNCC1)=Nc1ccccc1O2
active: [3] 61.1 µM and 29.8 µM | [4] 30.6 µM and 23.7 µM | [18] 29.8 µM
5.45 µM (active) and inactive: [11]
not listed: [7] | [10] | [14] | [19]
inactive: all other assays above

BrC1CCC(Br)C(Br)CCC(Br)C(Br)CCC1Br (stereo not given)
inactive: [1] | [2] | [3] | [19] | [6] | [10] | [13]
active: [4] 30.5 µM and 46.1 µM | [5] 54.3 µM and 46.1 µM | [12] 30.5 µM and 41.1 µM

CC(=O)Nc1ccc(C(=O)CCl)cc1
inactive and 61.1 µM (active): [18]
active: [3] 54.5 µM
not listed: [6] | [20]
inactive: all other assays above

CN1C(=O)c2ccc([N+](=O)[O-])cc2C1=O
not listed: [7] | [10] | [11] | [14] | [20]
inactive: all other assays above

c1ccc2n[nH]nc2c1
not listed: [6] | [16] | [17] | [19]
inactive: all other assays above

CCOc1ccccc1C(N)=O
inactive and 26.6 µM (active): [11]
not listed: [14]
inactive: all other assays above

C=CC(=O)OCCCCCCCC
not listed: [16] | [17] | [19]
inactive: all other assays above
